This is part of a sample that, as a whole, favours compounds with a hit. Of some 83,000 tested, about 20% had one in any assay.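 48-hour exposure, single concentration, 96-well plates; percent growth endpoint where 0 means no net growth. Active: below 10.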 A number with no mark means an inactive call. Activity calls are given as the source filed them.
Assays:
Test in all cases: NCI-60 one-dose screen, 48 h (100 = growth as untreated, 0 = no growth, -100 = all killed)
Conditions in all cases: 10 µM unless noted
[1] = system: HCT-15 colon
[2] = system: HT29 colon
[3] = system: SNB-75 CNS
[4] = system: SNB-19 CNS
[5] = system: U251 CNS
[6] = system: PC-3 prostate
[7] = system: UACC-62 melanoma
[8] = system: LOX IMVI melanoma
[9] = system: SK-MEL-28 melanoma
[10] = system: SK-MEL-5 melanoma

| Structure (SMILES) | growth [1] | growth [2] | growth [3] | growth [4] | growth [5] | growth [6] | growth [7] | growth [8] | growth [9] | growth [10] |
| --- | --- | --- | --- | --- | --- | --- | --- | --- | --- | --- |
| COc1ccc(-c2nc(NN)c3c(C)nn(-c4ccc(F)cc4)c3n2)cc1 | 31.2% | 7.11% (active) | 23.3% | 35.1% | 27.1% | 42.3% | 36.2% | 41.9% | 61.4% |  |
| O=C(Nc1ccc(I)cc1F)c1cc(I)ccc1O | 4.84% (active) | 78.7% | 1.71% (active) | 17.5% | 16.1% | 7.79% (active) |  | 8.01% (active) | 5.11% (active) | -95.8% (active) |
| NCCNc1nc2ccccc2c2c(=O)c3cccc(F)c3sc12 | 36.5% | 16.4% | 88% | 56.8% | 43.9% | 62.9% | 95.9% | 46.6% | 106% |  |
| CC[C@H](C)C(=O)O[C@H]1CCC=C2C=C[C@H](C)[C@H](CC[C@@H]3CC=CC(=O)O3)[C@H]21 | 85.7% | 67.7% | 68.9% | 83.5% | 88.1% | 61.6% | 82.3% | 53.3% | 94.8% |  |
| C/C(=C(/c1ccccc1)c1ccc(N2C(=O)c3cccc4c(N5CCN(C)CC5)ccc(c34)C2=O)cc1)c1ccccc1 | 56.8% | 24.8% | 98.1% | 88.9% | 75.4% | 61.4% | 73.5% | 24.6% | 88.4% |  |
| CCOC(=O)Nc1ccc(C(=O)/C=C/c2ccccc2)cc1 | 85.7% | 37.4% | 116% | 81.4% | 73.6% | 88.6% | 81.5% | 70.5% | 101% |  |
| COc1ccc(C(=O)C(C)C)c2ccccc12 | 99.6% | 106% | 115% | 108% | 110% | 93.4% | 106% | 96.4% | 126% |  |
| CCN(CC)CCNC(=O)c1cn2ncnc(Oc3ccc(NC(=O)Nc4ccc(Cl)c(C(F)(F)F)c4)cc3)c2c1C | -65.2% (active) | -68.2% (active) | -27% (active) | -83.4% (active) | -78% (active) | -79.2% (active) | -81.2% (active) | -98.8% (active) | -89.9% (active) |  |
| Cc1cc(Cl)ccc1NS(=O)(=O)c1ccc(-c2cnc(C3CC3)o2)cc1 | 14.1% | 5.04% (active) | -2.31% (active) | 22.8% | 24.8% | 26.6% | 26.7% | 22.4% | 49.1% |  |
| CN(C)c1ccc2nc3ccc(=[N+](C)C)c([N+](=O)[O-])c-3sc2c1 | 32.1% | 59% | 91.6% | 56.6% | 6.01% (active) | 4.48% (active) | 34.1% | 4.03% (active) | 57.8% |  |
| CN1C(=C2C(=O)OC(C)(C)OC2=O)CCC1C(=O)NCc1ccc(Cl)cc1Cl (stereo unspecified) | 101% | 79.5% | 107% | 97.7% | 95.5% | 83% | 86.9% | 93.5% | 93% |  |
| CSc1ccc2c(c1)c(CCN)c(C)n2Cc1ccc(Cl)c(Cl)c1 | -91.3% (active) | -82.9% (active) | -84.3% (active) | -75% (active) | -87.3% (active) | -90% (active) |  | -89.7% (active) | -65.6% (active) | -95.1% (active) |
| O=C(/C=C/c1cccc2ccccc12)c1ccc(NC(=O)c2ccccc2CN2C(=O)c3ccccc3C2=O)cc1 | 54.2% | 41.7% | 61.2% | 76.7% | 64.5% | 74% |  | 60.9% | 96.7% | 87.9% |
| NCCCNc1nc2ccccc2c2c(=O)c3cc(C(F)(F)F)ccc3sc12 | -55.7% (active) | -23.4% (active) | 60.1% | 30.4% | -55.7% (active) | 37.3% |  | -97.7% (active) | 81.2% | 45.8% |

Reference: PubChem BioAssay (NCI)
